Source: publication PMC8384837, “Expanding the binding specificity for RNA recognition by a PUF domain”

Columns and labels:
Assay in all cases: yeast three-hybrid, YBZ-1, SC-Leu-His + 0.5 mM 3-AT, 4 days
Details in all cases: tags: N-Gal4 AD-HA kept; label: inside an RPR1-promoter hybrid RNA with tandem MS2 sites; ssRNA
PUM1 PUF domain R7-SRK = PUM1 PUF domain R7-SRK (Homo sapiens, UniProt Q14671 828-1176, N1080R;E1083K)
Procedure, shortened: (§1)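 The interaction score is the log change in variant frequency from input to selection. Scores were computed in log2 with a pseudocount of 1 for absent variants, using Illumina sequencing of PCR-amplified repeat regions. The input came from four days on SC-Leu and the selection from four days on SC-Leu-His + 0.5 mM 3-AT. The cells were strain YBZ-1 (LexA–MS2 coat fusion, HIS3 reporter) co-expressing Pumilio-1 PUF domain libraries and matching RNA elements from a centromeric plasmid.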

PUM1 PUF domain R6-VFR = target: T1, PUM1 PUF domain R6-VFR (Homo sapiens, UniProt Q14671 828-1176, N1043V;Y1044F;Q1047R)
T1 sequence: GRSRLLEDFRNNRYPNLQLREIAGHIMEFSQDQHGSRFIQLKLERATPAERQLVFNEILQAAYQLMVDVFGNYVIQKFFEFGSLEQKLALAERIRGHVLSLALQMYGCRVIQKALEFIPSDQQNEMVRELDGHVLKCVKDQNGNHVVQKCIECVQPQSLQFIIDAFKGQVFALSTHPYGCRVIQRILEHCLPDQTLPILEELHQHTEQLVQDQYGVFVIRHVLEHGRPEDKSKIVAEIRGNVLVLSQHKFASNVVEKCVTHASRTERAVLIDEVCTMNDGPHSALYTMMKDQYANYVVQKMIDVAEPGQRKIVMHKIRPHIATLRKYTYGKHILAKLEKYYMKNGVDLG
Procedure, shortened: as §1

PUM1 PUF domain R5-NPI = PUM1 PUF domain R5-NPI (Homo sapiens, UniProt Q14671 828-1176, C1007N;R1008P;Q1011I)
Procedure, shortened: as §1

PUM1 PUF domain R4-PHV = PUM1 PUF domain R4-PHV (Homo sapiens, UniProt Q14671 828-1176, N971P;Q975V)
Procedure, shortened: as §1

PUM1 PUF domain R3-DYI = PUM1 PUF domain R3-DYI (Homo sapiens, UniProt Q14671 828-1176, C935D;R936Y;Q939I)
Procedure, shortened: as §1

PUM1 PUF domain R3-SPR = PUM1 PUF domain R3-SPR (Homo sapiens, UniProt Q14671 828-1176, C935S;R936P;Q939R)
Procedure, shortened: as §1

GGCUAGAACUAGUGGAUCCCCCGGCGCCCGGCGGCUCGAGCCCGGGUAAGUCUAAAUAGUCUGCAUGCCGCCGGGCGCCAUGCCUGCAGGUCGACUCUAGAAAACAUG
binding signal (PUM1 PUF domain R7-SRK): 4.33 log2 enrichment (interaction score)

GGCUAGAACUAGUGGAUCCCCCGGCGCCCGGCGGCUCGAGCCCGGGUAAGUGCAAAUAGUCUGCAUGCCGCCGGGCGCCAUGCCUGCAGGUCGACUCUAGAAAACAUG
binding signal (PUM1 PUF domain R6-VFR): 1.27 log2 enrichment (interaction score)

GGCUAGAACUAGUGGAUCCCCCGGCGCCCGGCGGCUCGAGCCCGGGUAAGUGUUAAUAGUCUGCAUGCCGCCGGGCGCCAUGCCUGCAGGUCGACUCUAGAAAACAUG
binding signal (PUM1 PUF domain R5-NPI): 2.85 log2 enrichment (interaction score)

GGCUAGAACUAGUGGAUCCCCCGGCGCCCGGCGGCUCGAGCCCGGGUAAGUGUAAAUAGUCUGCAUGCCGCCGGGCGCCAUGCCUGCAGGUCGACUCUAGAAAACAUG
binding signal (PUM1 PUF domain R6-VFR): 4.2 log2 enrichment (interaction score) | binding signal (PUM1 PUF domain R4-PHV): 4.46 log2 enrichment (interaction score) | binding signal (PUM1 PUF domain R3-DYI): 5.38 log2 enrichment (interaction score) | binding signal (PUM1 PUF domain R3-SPR): 0.25 log2 enrichment (interaction score)
